Test results published in PubChem BioAssay (NCATS).
Results filed as inconclusive are left out. Calls of active or inactive are those of the source. Unless noted, the call rests on the fitted dose curve; in most records, active means well fitted curve in the direction sought with a large enough effect; inconclusive means small, poorly fitted or top-dose-only effect, or another doubt; inactive means no such curve, though single readings can be large; an effect the other way counts as inactive or inconclusive.

Experiments:
[1] = biological target: Lysosomal acid glucosylceramidase (Homo sapiens) (UniProt P04062); test: Glucocerebrosidase-p2 (AID 348; in the data active means potency below about 10 µM; further: potency means the concentration at half of the fitted maximal effect); conditions: purified GBA, blue fluorogenic substrate, 40 min
Sequence of Lysosomal acid glucosylceramidase (Homo sapiens) (P04062 whole entry, looked up): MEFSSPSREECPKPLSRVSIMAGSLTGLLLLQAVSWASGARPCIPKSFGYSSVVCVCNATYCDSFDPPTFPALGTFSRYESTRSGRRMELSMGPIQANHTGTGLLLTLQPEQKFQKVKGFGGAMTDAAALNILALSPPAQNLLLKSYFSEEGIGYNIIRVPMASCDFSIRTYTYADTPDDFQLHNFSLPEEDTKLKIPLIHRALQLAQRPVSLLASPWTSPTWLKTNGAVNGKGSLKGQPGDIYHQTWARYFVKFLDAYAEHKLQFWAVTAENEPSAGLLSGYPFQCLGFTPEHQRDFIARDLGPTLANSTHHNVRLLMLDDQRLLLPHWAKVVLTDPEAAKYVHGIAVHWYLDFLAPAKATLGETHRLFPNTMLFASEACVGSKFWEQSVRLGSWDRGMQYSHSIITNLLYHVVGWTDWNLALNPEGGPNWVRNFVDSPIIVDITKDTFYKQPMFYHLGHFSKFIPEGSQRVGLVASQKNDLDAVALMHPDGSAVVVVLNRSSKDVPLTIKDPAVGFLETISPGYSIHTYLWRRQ
Summary of the method: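 Compounds titrated from 0.6 nM upwards against 0.2 nM enzyme in pH 5.9 citric acid/KH2PO4, taurocholate, tween-20; blue fluorogenic substrate 80 uM, 40 min room temperature, stopped and read Ex 365/Em 440 for AC50.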

[2] = biological target: Cytochrome P450 1A2 (Homo sapiens) (UniProt P05177); test: p450-cyp1a2 (AID 410; calls by dose curve; further: potency means the concentration at half of the fitted maximal effect); conditions: recombinant CYP1A2, luciferin-ME demethylation, luminescence; series mostly up to 57 µM
Sequence of Cytochrome P450 1A2 (Homo sapiens) (P05177 whole entry, looked up): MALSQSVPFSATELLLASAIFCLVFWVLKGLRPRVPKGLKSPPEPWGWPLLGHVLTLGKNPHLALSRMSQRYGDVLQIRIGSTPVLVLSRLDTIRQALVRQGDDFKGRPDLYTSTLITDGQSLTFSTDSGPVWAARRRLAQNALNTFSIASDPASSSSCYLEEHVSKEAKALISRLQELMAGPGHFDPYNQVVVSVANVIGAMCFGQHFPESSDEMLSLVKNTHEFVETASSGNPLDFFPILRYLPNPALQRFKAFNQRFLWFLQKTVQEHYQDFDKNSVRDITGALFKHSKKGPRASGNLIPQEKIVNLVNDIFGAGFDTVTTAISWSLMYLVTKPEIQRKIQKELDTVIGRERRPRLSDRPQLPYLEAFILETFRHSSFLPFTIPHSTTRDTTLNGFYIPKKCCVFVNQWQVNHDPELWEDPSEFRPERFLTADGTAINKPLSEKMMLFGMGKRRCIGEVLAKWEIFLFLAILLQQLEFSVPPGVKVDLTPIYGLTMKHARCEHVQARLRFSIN
Summary of the method: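 Inhibition was calculated relative to 57 uM furafylline (full inhibition). The reaction used human CYP1A2 at 20nM with Luciferin-ME at its Km, 100uM, driven by an NADPH-regenerating system for 60 min at room temperature.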

[3] = biological target: Glucocorticoid receptor (Homo sapiens) (UniProt P04150); test: GR-GFP Redistribution (AID 450;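 active means compounds whose dose series gives a full or clear partial fitted curve of increased nuclear translocation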; further: potency means the concentration at half of the fitted maximal effect); conditions: U2OS GR-GFP nuclear translocation, laser cytometry, 2 h
Sequence of Glucocorticoid receptor (Homo sapiens) (P04150 whole entry, looked up, the tested form may be a part): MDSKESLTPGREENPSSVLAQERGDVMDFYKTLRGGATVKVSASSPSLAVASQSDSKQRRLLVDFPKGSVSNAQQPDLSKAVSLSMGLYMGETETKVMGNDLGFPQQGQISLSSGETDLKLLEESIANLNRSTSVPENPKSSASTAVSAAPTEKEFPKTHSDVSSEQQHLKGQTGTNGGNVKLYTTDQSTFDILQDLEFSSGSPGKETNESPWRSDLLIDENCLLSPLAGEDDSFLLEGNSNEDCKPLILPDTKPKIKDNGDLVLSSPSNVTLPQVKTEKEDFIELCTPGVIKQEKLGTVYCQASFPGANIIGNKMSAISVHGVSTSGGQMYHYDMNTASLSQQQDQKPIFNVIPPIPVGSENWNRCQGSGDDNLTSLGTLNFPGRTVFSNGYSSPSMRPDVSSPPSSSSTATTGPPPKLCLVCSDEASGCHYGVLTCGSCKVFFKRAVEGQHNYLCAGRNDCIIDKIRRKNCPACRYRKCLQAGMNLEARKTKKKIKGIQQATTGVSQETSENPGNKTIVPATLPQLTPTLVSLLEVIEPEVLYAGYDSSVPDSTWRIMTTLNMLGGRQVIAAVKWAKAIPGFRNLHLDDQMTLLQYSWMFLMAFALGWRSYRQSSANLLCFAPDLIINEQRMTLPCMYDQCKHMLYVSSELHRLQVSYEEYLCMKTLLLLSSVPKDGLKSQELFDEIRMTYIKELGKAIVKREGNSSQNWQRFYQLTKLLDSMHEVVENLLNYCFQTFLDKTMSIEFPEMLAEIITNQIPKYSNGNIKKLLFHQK

[4] = biological target: Glucocorticoid receptor (Homo sapiens) (UniProt P04150); test: GR-EFC Redistribution (AID 451; calls by dose curve; further: potency means the concentration at half of the fitted maximal effect); conditions: CHO-K1 GR-EFC translocation, beta-gal luminescence, 2 h
Summary of the method: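 CHO-K1 cells expressing nuclear EA and GR-ED fragments of b-gal; compounds titrated up to 46 uM final, 2 h at 37 C. GR nuclear translocation read as complemented b-gal luminescence after 1 h RT detection.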

[5] = biological target: Mitogen-activated protein kinase 10 (Mus musculus) (UniProt Q61831); test: JNK3 AlphaScreen Assay (AID 530; active means well fitted curve in either direction with a large enough effect, not every such curve was filed as active;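 further: kinase came from lysate of stimulated human HepG2 cells; signal reports phosphorylation of biotinylated GST-cJun 1-79 at Ser73 with 10 µM ATP; on the % scale 0 is the no-effect control and ±100 the full control effect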); conditions: JNK3 lysate, c-Jun phosphorylation; series mostly up to 57.1 µM
Summary of the method: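 qHTS format: compounds tested as titrations against IL-1beta/TNF-alpha-activated HepG2 lysate JNK3 with biotin-GST-cJun substrate and 10 uM ATP at room temperature. Loss of anti-phospho-cJun AlphaScreen signal indicates inhibition.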

[6] = biological target: 3',5'-cyclic-AMP phosphodiesterase 4B (Homo sapiens) (UniProt Q07343); test: qHTS Assay for Inhibitors of PDE-IV (AID 607; active means well fitted activation curve with a large enough effect in the main read-out, with a control signal flat, not every such curve was filed as active; further: % of control where 0% means no effect); conditions: HEK293 ACTOne CNG channel cells, membrane potential fluorescence; series mostly up to 22.9 µM
Sequence of 3',5'-cyclic-AMP phosphodiesterase 4B (Homo sapiens) (Q07343 whole entry, looked up): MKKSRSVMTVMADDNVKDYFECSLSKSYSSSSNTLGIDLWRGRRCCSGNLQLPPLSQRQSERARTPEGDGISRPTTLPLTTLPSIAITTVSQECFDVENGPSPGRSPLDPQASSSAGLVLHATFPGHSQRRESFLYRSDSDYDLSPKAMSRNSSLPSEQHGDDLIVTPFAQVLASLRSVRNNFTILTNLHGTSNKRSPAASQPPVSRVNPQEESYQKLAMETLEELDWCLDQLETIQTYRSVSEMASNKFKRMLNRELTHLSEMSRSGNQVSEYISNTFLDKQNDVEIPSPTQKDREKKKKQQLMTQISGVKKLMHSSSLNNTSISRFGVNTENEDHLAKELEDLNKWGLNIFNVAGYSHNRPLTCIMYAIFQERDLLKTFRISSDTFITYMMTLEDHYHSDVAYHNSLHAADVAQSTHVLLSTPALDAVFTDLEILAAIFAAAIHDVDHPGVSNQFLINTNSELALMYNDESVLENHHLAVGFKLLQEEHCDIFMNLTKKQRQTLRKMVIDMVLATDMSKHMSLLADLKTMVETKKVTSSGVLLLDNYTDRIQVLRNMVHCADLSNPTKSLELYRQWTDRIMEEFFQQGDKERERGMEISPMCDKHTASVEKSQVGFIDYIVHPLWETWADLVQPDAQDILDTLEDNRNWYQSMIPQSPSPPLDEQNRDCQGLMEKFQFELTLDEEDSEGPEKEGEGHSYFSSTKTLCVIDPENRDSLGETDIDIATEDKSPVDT
Summary of the method: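 HEK293 ACTOne cells with CNG channel (1000/well), endogenous PDE4; membrane potential dye, compounds up to 22.9 uM final. Fluorescence Ex 535/Em 590; RO 20-1724 (100 uM final) as reference.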

[7] = qHTS Assay for Identification of Small Molecule Agonists for Hypoxia Response Element Signaling Pathway (AID 914; active means well fitted activation curve with a large enough effect in the signal ratio, with a control signal flat, not every such curve was filed as active; the % refers to the signal ratio; further: potency means the concentration at half of the fitted maximal effect); conditions: ME-180 (cervical carcinoma) HRE-bla reporter, beta-lactamase ratio, CoCl2, 17 h; activation: stronger effect = higher value
Summary of the method: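 Read-out: CCF4 FRET ratio of 460nm to 530nm emission (excitation 405nm) after 2.5 hours at room temperature, taken from HRE-bla ME-180 cells that had been exposed to compound and EC50 CoCl2 for 17 hours.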

[8] = biological target: Dual specificity protein kinase CLK4 (Homo sapiens) (UniProt Q9HAZ1); test: qHTS Assay for Inhibitors of CDC-like Kinase 4 (ADP-Glo Assay) (AID 1771); conditions: recombinant CLK4, ADP-Glo luminescence; series mostly up to 80 µM; further: on the % scale 0 is the no-effect control and ±100 the full control effect; nearly all actives have a fitted effect of over 70% in size
Sequence of Dual specificity protein kinase CLK4 (Homo sapiens) (Q9HAZ1 whole entry, looked up): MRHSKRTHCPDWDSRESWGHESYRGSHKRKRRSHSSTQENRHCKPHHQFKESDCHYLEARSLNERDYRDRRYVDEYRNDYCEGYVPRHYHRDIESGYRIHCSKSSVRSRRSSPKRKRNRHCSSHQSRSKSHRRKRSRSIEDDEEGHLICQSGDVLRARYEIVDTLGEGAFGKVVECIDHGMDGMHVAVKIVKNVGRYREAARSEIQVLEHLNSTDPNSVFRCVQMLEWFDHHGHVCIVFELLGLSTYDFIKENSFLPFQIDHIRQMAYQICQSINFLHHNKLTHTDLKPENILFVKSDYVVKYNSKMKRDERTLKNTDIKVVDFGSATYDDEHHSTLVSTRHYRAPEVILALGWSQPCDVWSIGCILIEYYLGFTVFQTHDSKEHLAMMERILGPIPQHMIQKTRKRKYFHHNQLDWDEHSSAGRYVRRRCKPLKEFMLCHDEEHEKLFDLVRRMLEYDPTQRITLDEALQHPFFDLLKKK
Summary of the method: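 Kinase reaction: Clk4 at 25 nM, RS repeat peptide substrate at 100 uM, ATP at 1 uM, 1 hr, room temperature. Product ADP detected as luciferase signal via ADP-Glo.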

[9] = biological target: Dual specificity protein kinase CLK4 (Homo sapiens) (UniProt Q9HAZ1); test: qHTS Assay for Inhibitors of CDC-like Kinase 4 (ADP-FP Assay) (AID 1795); conditions: Transcreener ADP fluorescence polarization; series mostly up to 50 µM;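 further: recombinant human CLK4 phosphorylating RS repeat peptide at 1 µM ATP; on the % scale 0 is the no-effect control and ±100 the full control effect; nearly all actives have a fitted effect of over 60% in size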
Summary of the method: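 Recombinant Clk4 (6.25 nM) phosphorylated 100 uM RS repeat peptide with 1 uM ATP in 25 mM Tris pH 7.5, 10 mM MgCl2, 0.5 mM EGTA, 2.5 mM DTT, 0.01% Triton X-100 for 1 h. ADP was detected by Transcreener ADP2 competitive fluorescence polarization after 30 min at room temperature.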

[10] = biological target: Ubiquitin carboxyl-terminal hydrolase 1 (Homo sapiens) (UniProt O94782); test: Inhibitors of USP1/UAF1: Pilot qHTS (AID 504865); conditions: purified USP1/UAF1, Ub-rhodamine cleavage fluorescence; series mostly up to 54.9 µM;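 further: rhodamine fluorescence freed from ubiquitin-rhodamine substrate followed over time; top concentration of the series differs between compounds; on the % scale 0 is the no-effect control and ±100 the full control effect; nearly all actives have a fitted effect of over 35% in size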
Sequence of Ubiquitin carboxyl-terminal hydrolase 1 (Homo sapiens) (O94782 whole entry, looked up): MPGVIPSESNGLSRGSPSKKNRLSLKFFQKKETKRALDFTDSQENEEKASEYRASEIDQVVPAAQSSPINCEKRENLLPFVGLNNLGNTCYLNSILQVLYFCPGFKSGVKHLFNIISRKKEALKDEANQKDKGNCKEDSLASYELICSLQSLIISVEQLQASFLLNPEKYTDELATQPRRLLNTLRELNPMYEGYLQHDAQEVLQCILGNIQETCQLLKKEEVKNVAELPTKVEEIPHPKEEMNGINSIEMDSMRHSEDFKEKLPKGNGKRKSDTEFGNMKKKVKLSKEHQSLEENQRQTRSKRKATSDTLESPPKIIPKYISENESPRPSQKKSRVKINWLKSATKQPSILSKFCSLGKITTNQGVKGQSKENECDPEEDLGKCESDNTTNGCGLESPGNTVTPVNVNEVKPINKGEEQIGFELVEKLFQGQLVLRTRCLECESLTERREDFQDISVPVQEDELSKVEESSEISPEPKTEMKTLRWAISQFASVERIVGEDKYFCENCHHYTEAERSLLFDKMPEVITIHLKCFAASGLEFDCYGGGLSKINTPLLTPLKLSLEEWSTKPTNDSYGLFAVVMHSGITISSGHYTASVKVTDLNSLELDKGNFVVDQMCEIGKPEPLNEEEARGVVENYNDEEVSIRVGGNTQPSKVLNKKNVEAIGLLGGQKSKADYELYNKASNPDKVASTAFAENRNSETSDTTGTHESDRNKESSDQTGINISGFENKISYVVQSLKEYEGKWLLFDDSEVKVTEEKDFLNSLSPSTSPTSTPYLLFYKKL
Summary of the method: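 USP1/UAF1 complex at 1 nM preincubated 15 min at room temperature with compound, then Ub-Rho substrate added at 150 nM final. Fluorescence (480/540 nm) read kinetically in 50 mM HEPES pH 7.8, 0.5 mM EDTA, 1 mM TCEP, 0.1 mg/ml BSA, 0.01% Tween-20.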

[11] = Counterscreen qHTS for small molecule stabilizers of the endoplasmic reticulum resident proteome: GLuc-NoTag assay (AID 1508627); conditions: Gaussia luciferase NoTag secretion counterscreen, luminescence, thapsigargin 100 nM for final 4 h; series mostly up to 76.4 µM;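 further: SH-SY5Y cells given compound then 100 nM thapsigargin to empty ER calcium; 0% = thapsigargin alone and -100% = DMSO vehicle control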
Summary of the method: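 SH-SY5Y cells stably expressing constitutively secreted GLuc without SERCaMP tag, exposed to compound for 19 hr, then to 100 nM thapsigargin for 4 hr at 37C. Medium luciferase was read by coelenterazine luminescence without lysis.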

[12] = Cell Viability qHTS for small molecule stabilizers of the endoplasmic reticulum resident proteome (AID 1508629); conditions: cell viability counter-screen, 100 nM thapsigargin for final 4 h;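 further: human SH-SY5Y neuroblastoma cells carrying the GLuc-SERCaMP reporter; compound exposure about 46 h in total before the viability read; on the % scale 0 is the no-effect control and ±100 the full control effect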
[13] = biological target: Cytochrome P450 2C9 (Homo sapiens) (UniProt P11712); test: qHTS Assay for Inhibitors and Substrates of Cytochrome P450 2C9 (AID 883); conditions: recombinant CYP2C9, luciferin-H luminescence, 60 min; series mostly up to 57.1 µM; further: potency means the concentration at half of the fitted maximal effect; nearly all actives have a fitted effect of over 60% in size
Sequence of Cytochrome P450 2C9 (Homo sapiens) (P11712 whole entry, looked up): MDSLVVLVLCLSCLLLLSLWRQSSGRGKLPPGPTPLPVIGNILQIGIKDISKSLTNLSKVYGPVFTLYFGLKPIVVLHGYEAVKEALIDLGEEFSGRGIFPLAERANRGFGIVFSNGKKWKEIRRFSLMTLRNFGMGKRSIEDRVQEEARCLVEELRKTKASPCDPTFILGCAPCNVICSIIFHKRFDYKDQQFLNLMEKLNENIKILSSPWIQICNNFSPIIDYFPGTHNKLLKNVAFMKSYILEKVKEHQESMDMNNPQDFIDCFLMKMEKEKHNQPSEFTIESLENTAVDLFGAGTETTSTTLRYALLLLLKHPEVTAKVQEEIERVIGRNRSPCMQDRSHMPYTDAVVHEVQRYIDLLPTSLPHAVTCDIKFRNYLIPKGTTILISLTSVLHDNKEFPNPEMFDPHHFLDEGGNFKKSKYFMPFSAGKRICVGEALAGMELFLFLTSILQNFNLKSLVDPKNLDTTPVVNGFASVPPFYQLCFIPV
Summary of the method: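 Signal: luciferase luminescence reporting luciferin produced by CYP2C9. Conditions: 10nM enzyme, Luciferin-H 100uM at KM, 25mM KPO4, 37C, 60 min NADPH-driven reaction. Reference: 57uM sulphaphenazole as 100% inhibition.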

[14] = biological target: Cytochrome P450 3A4 (Homo sapiens) (UniProt P08684); test: qHTS Assay for Activators of Cytochrome P450 3A4 (AID 885); conditions: recombinant CYP3A4, Luciferin-PPXE luminescence, 60 min; series mostly up to 57.1 µM; further: nearly all actives have a fitted effect of over 65% in size
Sequence of Cytochrome P450 3A4 (Homo sapiens) (P08684 whole entry, looked up): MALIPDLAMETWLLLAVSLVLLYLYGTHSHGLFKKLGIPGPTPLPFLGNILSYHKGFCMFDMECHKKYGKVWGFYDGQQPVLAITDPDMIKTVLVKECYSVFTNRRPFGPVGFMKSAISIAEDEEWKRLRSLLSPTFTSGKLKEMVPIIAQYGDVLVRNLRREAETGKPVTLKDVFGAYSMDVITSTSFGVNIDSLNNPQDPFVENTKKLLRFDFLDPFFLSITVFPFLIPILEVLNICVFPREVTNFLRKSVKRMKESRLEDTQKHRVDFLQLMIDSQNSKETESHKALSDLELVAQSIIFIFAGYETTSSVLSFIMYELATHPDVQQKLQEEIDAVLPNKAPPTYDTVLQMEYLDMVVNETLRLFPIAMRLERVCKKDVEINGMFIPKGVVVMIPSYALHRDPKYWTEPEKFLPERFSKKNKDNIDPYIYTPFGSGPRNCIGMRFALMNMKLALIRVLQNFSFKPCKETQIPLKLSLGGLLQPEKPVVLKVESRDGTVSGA
Summary of the method: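 Human CYP3A4 (20 nM) with Luciferin-PPXE at 25 uM (its KM) in 200 mM KPO4; 10 min compound preincubation, then NADPH regeneration and 60 min reaction at RT. Luciferin read by luminescence; normalized to 57 uM ketoconazole full inhibition.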

[15] = qHTS Assay for Lipid Storage Modulators (AID 1519; calls by dose curve; on activity change, negative = inhibition: on the % scale 0 is the no-effect control and ±100 the full control effect); conditions: Drosophila S3 cells, BODIPY lipid droplet/cell ratio, laser cytometry, cells loaded with oleic acid
Summary of the method: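 Cells seeded at 5,000 per well were treated with compounds over a concentration series and loaded with oleic acid (400 uM, as added). Lipid droplet fluorescence (488 nm excitation, 500-530 nm channel) was read by laser-scanning cytometry and normalized to 20 uM Triacsin C.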

[16] = biological target: Dual specificity protein kinase CLK4 (Homo sapiens) (UniProt Q9HAZ1); test: qHTS Assay for Inhibitors of CDC-like Kinase 4 (Kinase-Glo Assay) (AID 1770); conditions: recombinant Clk4, Kinase-Glo ATP depletion luminescence; series mostly up to 66.7 µM; further: on the % scale 0 is the no-effect control and ±100 the full control effect; nearly all actives have a fitted effect of over 65% in size
Summary of the method: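 25 nM Clk4 with 100 uM RS repeat peptide and 1 uM ATP (final) in Tris pH7.5, 10 mM MgCl2, 4.5 h at room temperature. Remaining ATP measured by Kinase-Glo luciferase luminescence.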

[17] = Confirmatory qHTS for small molecule stabilizers of the endoplasmic reticulum resident proteome: Secreted ER Calcium Modulated Protein (SERCaMP) assay (AID 1508628); conditions: SERCaMP secreted luciferase ER calcium/proteostasis reporter; series mostly up to 76.3 µM;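 further: SH-SY5Y cells given compound 16 h then thapsigargin 100 nM for 4 h; on the % scale 0 is the no-effect control and ±100 the full control effect; nearly all actives have a fitted effect of over 40% in size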
Summary of the method: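 We seeded SH-SY5Y-GLuc-SERCaMP cells, added compounds (three concentrations in the primary run, eleven up to 76.6 uM in confirmation), incubated 16 h, depleted ER calcium with thapsigargin, and read luciferase 4 h later.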

SMILES | Potency [1] | Potency [2] | Potency [3] | Potency [4] | outcome [5] | Potency [6] | Potency [7] | Potency [8] | Potency [9] | Potency [10] | Potency [11] | max response [12] | Potency [13] | Potency [14] | activity change, negative = inhibition ([15]; at 57.5 µM (top of the series)) | max response ([15]; measured here: cell count channel max response) [%] | max response ([15]; measured here: lipid channel max response) [%] | Potency [16] | Potency [17]
COc1ccc(-n2c(=O)c(-c3ccccc3)nc3cnc(N4CCNCC4)nc32)cc1 | > 11.4 µM (inactive) | 15.8 µM (active) | > 9.22 µM (inactive) | > 46 µM (inactive) | inactive | inactive | 3.16 µM (active) | inactive | inactive | inactive | inactive | 0.755% (inactive) | – | – | – | – | – | – | –
COCCn1c(=O)c(-c2cc(F)cc(F)c2)nc2cnc(N3CCNCC3)nc21 | > 11.4 µM (inactive) | 6.31 µM (active) | > 9.22 µM (inactive) | > 46 µM (inactive) | inactive | inactive | – | – | – | – | inactive | – | 1.26 µM (active) | inactive | – | – | – | – | –
COc1ccc(-c2nc3cnc(N4CCN(C)CC4)nc3n(Cc3cccc(OC)c3)c2=O)cc1 | > 11.4 µM (inactive) | – | > 9.22 µM (inactive) | > 46 µM (inactive) | – | inactive | – | inactive | inactive | inactive | – | – | – | – | -2.59% (inactive) | 8.4 | 2.85 | inactive | inactive
